This is one part of a sample in which hits are shown more often than they occur.
YB-1 expression: YB-1 expression inhibition | U2OS, qRT-PCR YB-1 vs CDIP delta delta Cp, 16 h; hits give high values; zero = DMSO, each unit about twofold | delta delta Cp (YB-1 minus CDIP) (concentration not given with the values) | 0.37% of 30,000 active | AID 434959;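 active means delta delta Cp rounded down to an integer at or above 3, about 3 SD of DMSO wells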;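 further: higher means less YB-1 transcript or more CDIP transcript relative to DMSO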
MITF inhib: blocks MITF activity; TRPM1 promoter luciferase, luminescence, 24 h; inhibition, % (test concentration not listed); 0.28% of 37,000 active; in the data active means inhibition above about 85%; inconclusive means no clear call, values can overlap the other calls; inactive means below about 68%;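 further: human melanocyte line stably carrying TRPM1 promoter luciferase reporter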
Shh pathway inh: blocks Sonic Hedgehog signaling; 2.1% of 22,000 active; inhibition, % (no concentration beside the values); Shh-LIGHT2 Gli-luciferase reporter, 30 h; AID 2313;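 active means mean inhibition across valid replicates above about 65%, limit read from the data; inconclusive means mean under the limit, yet half or more replicates past it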;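 further: pathway switched on by Shh-conditioned medium diluted 1 in 25 in low serum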
Numbers without * were called inactive; u = inconclusive; x = no result given.

SMILES | YB-1 expression | MITF inhib | Shh pathway inh
C[C@@H]1CCC/C=C/[C@H]2C[C@@H](O)C[C@@H]2[C@@H](O)/C=C\C(=O)O1 | 0.2 | 87* | 101*
COc1cc2c(cc1O)CCNC2C (stereo not given) | -0.1 | -14 | 1
c1cncc(C2Nc3ccccc3-n3cccc32)c1 (stereo not given) | -0.3 | -31 | -41
CC(C)N(C(=O)CCl)c1ccccc1 | -0.29 | 14 | 71*
c1cncc(C2N=C(c3cnccn3)NN2)c1 (stereo not given) | x | -44 | -53
CC(=O)OC1CCC2(C)C(CC[C@@H]3[C@@H]2CCC2(C)C(C4=CC(=O)OC4)CCC32O)C1 (stereo not given in full) | 0.66 | 11 | -5
C=CC/C=C\C/C=C\CCCCCCCc1cc(O)cc(O)c1 | -0.34 | 6 | 28
CCc1cccc(C)c1N(C(=O)CCl)C(C)COC (stereo not given) | -0.045 | 3 | -61
CCCC(C)n1[nH]c(=O)c2c1NC(=O)CSC2c1cccc([N+](=O)[O-])c1 (stereo not given) | x | 7 | x
COc1cc([C@@H]2c3cc4c(cc3[C@H](OC(C)=O)[C@H]3COC(=O)[C@@H]23)OCO4)cc(OC)c1OC | 0.62 | 37 | 8
CC1=C2C[C@H]3[C@@H](CC=C4C[C@@H](O)CC[C@@]43C)[C@@H]2CC[C@]12O[C@@H]1C[C@H](C)CN[C@H]1[C@H]2C | -0.28 | 11 | 89*
OCC1OC(n2cnc3cc(Cl)c(Cl)cc32)[C@@H](O)[C@H]1O (stereo not given in full) | 0.12 | -5 | 56

Compound activity: PubChem, Broad Institute
